# Reference: PubChem BioAssay
# Where “and” joins values, the source holds several entries; their conditions need not be identical. Identical values can stand only once. Inconclusive results are not listed. Calls of active or inactive are those of the source. Unless noted, no rule for the calls is given here.
# Tests used:
# [1] = system: Aerobactin synthetase IucA (Klebsiella pneumoniae); test: inhibition of K. pneumoniae IucA enzyme – biochemical, Tocris library, absorbance (AID 1345561); conditions: purified IucA enzyme assay, absorbance (OD) read-out; stronger effect = lower value;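 tested at 8 µM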;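 also: 100% = enzyme without compound and 0% = no enzyme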
# [2] = viability loss with induced miR-34 in A549 – imaging, A549 dox-inducible miR-34, nuclei and caspase counts, primary screen (AID 1347080;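 active = compounds whose cell count with miR-34 switched on is under 0.7 times the count with it off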); conditions: A549 miR-34 inducible, Hoechst nuclei count, 48 h
# [3] = blockers of cellular phospholipid synthesis – cell-based, LOPAC library, screen 4, primary screen (AID 1347384); conditions: animal cells, phospholipid biosynthesis inhibition screen; at 10 µM
# [4] = galactose survival enhancers in mitochondrial complex I cybrids – cell-based, galactose medium, ATP luminescence, primary screen (AID 1645843;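 active = z-score of at least 1.8 in each of two replicates, scored against plate mean and spread of sample wells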;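 also: positive z means more ATP and so rescue of galactose-driven cybrid death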); conditions: complex I mutant cybrid cells, 72 h, stronger effect = higher value
# [5] = MELAS cybrid and Rieske KO viability enhancers – cell-based, MELAS cybrids, Rieske KO mouse fibroblasts, CellTiter-Glo, primary screen (AID 1508586;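 active = mean z-score across replicates of 1.96 or higher in either the MELAS or the Rieske mutant cell line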;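 also: z relative to plate mean and SD of compound and empty wells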); conditions: low glucose
# [6] = viability loss in pontine glioma line – cell-based, SU-DIPG-IV, MIPE4.0, CellTiter-Glo, qHTS, dose response (AID 1347063; cut-off not given, nearly all actives have AC50 up to about 30 µM;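 also: compound exposure lasted 48 hours before the viability readout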); conditions: CellTiter-Glo ATP luminescence
# [7] = viability loss in pontine glioma line – cell-based, SU-DIPG-XIII, MIPE5.0, CellTiter-Glo, qHTS, dose response (AID 1347064; cut-off not given, nearly all actives have AC50 up to about 23 µM;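 also: cells exposed to compound for 48 hours before the viability read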); conditions: CellTiter-Glo ATP luminescence
# [8] = viability loss in pontine glioma line – cell-based, SU-DIPG-XXV, MIPE5.0, CellTiter-Glo, qHTS, dose response (AID 1347065; cut-off not given, nearly all actives have AC50 up to about 26 µM;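 also: cells exposed to compound for 48 hours before ATP readout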); conditions: CellTiter-Glo ATP luminescence
# [9] = growth inhibition of DIPG cells – cell-based, MIPE4.0 library, CellTiter-Glo luminescence, qHTS (AID 1347066; cut-off not given, nearly all actives have AC50 up to about 30 µM;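 also: cells exposed to compound for 48 hours before readout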); conditions: SU-DIPG-VI viability, CellTiter-Glo ATP luminescence
# [10] = JHH-DIPG-1 glioma cell viability, MIPE5.0 library, CellTiter-Glo luminescence, qHTS (AID 1347067; cut-off not given, nearly all actives have AC50 up to about 26 µM;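 also: cells exposed to compound for 48 hours before readout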); conditions: JHH-DIPG-1 glioma viability, CellTiter-Glo ATP luminescence
# [11] = compounds altering circadian rhythm period length – cell-based, LOPAC library, luminescence reporter (AID 2774); conditions: circadian reporter cells, at 7 µM, actives lie on both sides;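 also: values are relative to mean of DMSO wells on each plate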
# [12] = system: Hepatitis C virus NS3 helicase; test: blockers of NS3h binding to ssDNA – biochemical, fluorescence polarization, LOPAC1280 library, primary screen (AID 687035; in the data active = inhibition above about 37%); conditions: Purified HCV NS3 helicase, Cy5-dT15 ssDNA binding fluorescence polarization; stronger effect = higher value; concentration not given here
# [13] = compounds altering Cy5-DNA-NS3h complex signal – biochemical, LOPAC1280, artefact control for HCV NS3 helicase inhibitor project (AID 687037); conditions: Cy5-DNA-NS3h complex fluorescence interference counterscreen
# [14] = stronger effect = lower value, cell number ratio, induced over uninduced
# [15] = measured here: relative caspase fold change +Dox/-Dox
# [16] = measured here: total cells with miR-34 induction, stronger effect = lower value
# [17] = measured here: total cells without miR-34 induction
smiles,measurement,setting,value
O=c1ccc2[nH]cc(C3=CCNCC3)c2[nH]1,remaining activity,[1],123% (inactive)
same,fold change,[2]; stronger effect = lower value,0.986 (inactive)
same,fold change,[2]; [14],0.934 (inactive)
same,fold change,[2]; [15],2.8 and 0.965
same,cell count,[2]; [16],10100 and 7840
same,cell count,[2]; [17],10200 and 8390
same,outcome,[3],inactive
same,z-score,[4],0.725 (inactive) and 0.015 (inactive)
CN1c2ccccc2C(NCCCCCCC(=O)O)c2ccc(Cl)cc2S1(=O)=O (stereo not drawn),remaining activity,[1],117% (inactive)
same,fold change,[2]; stronger effect = lower value,0.955 (inactive) and 0.9 (inactive)
same,fold change,[2]; [15],0.36 and 0.634
same,cell count,[2]; [16],7100 and 7840
same,cell count,[2]; [17],7430 and 8710
same,z-score,"[5]; MELAS cybrid survival, CellTiter-Glo 48 h, stronger effect = higher value",-0.117 (inactive)
same,z-score,"[5]; Rieske KO mouse fibroblast survival, CellTiter-Glo 72 h",0.00377
same,z-score,[4],0.255 (inactive)
COc1ccc(C(=O)c2c(C)n(CCN3CCOCC3)c3cc(I)ccc23)cc1,remaining activity,[1],93.9% (inactive)
same,AC50,[6],20.9 µM (active)
same,AC50,[7],23.5 µM (active)
same,AC50,[8],16.6 µM (active)
same,AC50,[9],23.5 µM (active)
same,AC50,[10],23.5 µM (active)
same,fold change,[2]; stronger effect = lower value,1.09 (inactive)
same,fold change,[2]; [15],0.642
same,cell count,[2]; [16],2860
same,cell count,[2]; [17],2630
same,z-score,[4],-0.38 (inactive)
C[C@@H]1O[C@@H](O[C@@H]2C[C@@H](O)[C@]3(CO)[C@H]4[C@H](O)C[C@]5(C)[C@@H](C6=CC(=O)OC6)CC[C@]5(O)[C@@H]4CC[C@]3(O)C2)[C@H](O)[C@H](O)[C@H]1O,remaining activity,[1],107% (inactive)
same,fold change,[2]; [14],0.807 (inactive)
same,fold change,[2]; [15],1.91
same,cell count,[2]; [16],346
same,cell count,[2]; [17],430
same,z-score,[4],-0.765 (inactive)
CN1C2CCC1CC(OC(=O)c1cc(Cl)cc(Cl)c1)C2 (stereo not drawn),period change,[11],-0.075 h (inactive)
same,inhibition,[12],-7% (inactive)
same,fluorescence ratio (interference),[13],0.9 (inactive)
same,remaining activity,[1],82.7% (inactive)
same,fold change,[2]; stronger effect = lower value,1.08 (inactive) and 0.937 (inactive)
same,fold change,[2]; [15],1.35 and 0.719
same,cell count,[2]; [16],8680 and 8550
same,cell count,[2]; [17],8070 and 9130
same,outcome,[3],inactive
same,z-score,[4],-0.22 (inactive) and 0.04 (inactive)
Oc1ccc2c3c1O[C@H]1c4oc5ccccc5c4C[C@@]4(O)C(C2)N(CC2CC2)CC[C@]314,remaining activity,[1],104% (inactive)
same,fold change,[2]; stronger effect = lower value,0.944 (inactive)
same,fold change,[2]; [15],0.874
same,cell count,[2]; [16],9060
same,cell count,[2]; [17],9600
same,z-score,[4],-0.325 (inactive)
O=C(CCCN1CCC2(CC1)C(=O)N(Cc1cccc(F)c1)CN2c1ccccc1)c1ccc(F)cc1,remaining activity,[1],109% (inactive)
same,fold change,[2]; [14],1.27 (inactive)
same,fold change,[2]; [15],1
same,cell count,[2]; [16],1590
same,cell count,[2]; [17],1250
same,z-score,[4],-1.2 (inactive)
CN(C)c1ccc(/C=C2\CCCN=C2c2cccnc2)cc1,remaining activity,[1],94.5% (inactive)
same,fold change,[2]; [14],0.947 (inactive)
same,fold change,[2]; [15],1.33
same,cell count,[2]; [16],8030
same,cell count,[2]; [17],8480
same,z-score,[4],-0.4 (inactive)
CCCCCCC[n+]1ccc(-c2cc[n+](CCCCCCC)cc2)cc1,remaining activity,[1],77% (inactive)
same,fold change,[2]; [14],1.13 (inactive)
same,fold change,[2]; [15],1.23
same,cell count,[2]; [16],1940
same,cell count,[2]; [17],1710
same,z-score,[4],-1.1 (inactive)
CCOC(=O)c1ncc2[nH]c3ccc(OCc4ccccc4)cc3c2c1COC,remaining activity,[1],105% (inactive)
same,fold change,[2]; [14],0.974 (inactive)
same,fold change,[2]; [15],1.71
same,cell count,[2]; [16],2080
same,cell count,[2]; [17],2130
same,z-score,[4],-0.79 (inactive)
